The whole screen tested about 310,000 compounds, of which about 14,000 (4.5%) showed an effect of 50% or more. Effects have a minus sign here. The full list was thinned out, with strong results kept by preference.
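Note: peak tail current of the secondary pulse compared with the same well before compound.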

This experiment deals with human ether-à-go-go-related gene (hERG) potassium channel (human, UniProt Q12809). As to the kind of experiment: primary screen, population patch clamp on CHO cells stably expressing hERG; higher = less effect of the substance.
Sequence of human ether-à-go-go-related gene (hERG) potassium channel (Q12809 whole entry, looked up): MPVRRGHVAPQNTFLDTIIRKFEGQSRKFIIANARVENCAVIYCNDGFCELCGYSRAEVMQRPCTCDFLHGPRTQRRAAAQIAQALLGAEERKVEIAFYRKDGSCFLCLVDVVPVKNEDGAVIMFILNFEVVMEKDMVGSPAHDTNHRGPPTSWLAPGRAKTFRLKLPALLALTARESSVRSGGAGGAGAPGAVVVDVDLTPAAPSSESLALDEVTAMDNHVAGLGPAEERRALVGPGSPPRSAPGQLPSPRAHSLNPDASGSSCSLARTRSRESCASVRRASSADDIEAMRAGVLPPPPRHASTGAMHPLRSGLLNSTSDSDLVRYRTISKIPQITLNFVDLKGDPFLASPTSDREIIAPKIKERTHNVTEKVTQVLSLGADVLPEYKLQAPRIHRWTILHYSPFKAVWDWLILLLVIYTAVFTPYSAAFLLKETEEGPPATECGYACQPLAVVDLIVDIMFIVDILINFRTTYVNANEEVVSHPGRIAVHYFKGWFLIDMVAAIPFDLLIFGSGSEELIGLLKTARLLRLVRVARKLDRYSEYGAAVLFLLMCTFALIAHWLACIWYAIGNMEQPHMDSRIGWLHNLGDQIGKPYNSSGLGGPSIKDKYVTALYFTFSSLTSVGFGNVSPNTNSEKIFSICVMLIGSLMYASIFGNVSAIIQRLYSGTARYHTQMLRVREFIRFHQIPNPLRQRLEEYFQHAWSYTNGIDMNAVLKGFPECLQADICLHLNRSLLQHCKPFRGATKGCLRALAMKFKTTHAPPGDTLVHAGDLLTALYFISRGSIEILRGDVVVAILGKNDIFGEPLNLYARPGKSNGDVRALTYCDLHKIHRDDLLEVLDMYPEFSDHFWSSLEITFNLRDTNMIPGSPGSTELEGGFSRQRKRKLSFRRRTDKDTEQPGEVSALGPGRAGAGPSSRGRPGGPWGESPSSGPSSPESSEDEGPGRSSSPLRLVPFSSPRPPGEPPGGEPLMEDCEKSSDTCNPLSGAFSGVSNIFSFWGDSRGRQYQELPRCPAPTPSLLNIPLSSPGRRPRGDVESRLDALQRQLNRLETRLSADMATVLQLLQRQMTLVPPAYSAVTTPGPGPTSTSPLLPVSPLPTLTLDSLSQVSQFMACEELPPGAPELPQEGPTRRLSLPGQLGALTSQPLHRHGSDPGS
Regarding `COCCn1c(C)cc(C2=NNC(=Nc3ccc(Cl)cc3Cl)SC2)c1C`, the “hERG current change (%, negative = inhibition) at 10uM” value is given as 7.57%.

Regarding `COCCCNc1cc(C)nc2ccccc12.Cl`, the “hERG current change (%, negative = inhibition) at 10uM” value was -40.3%.

On to `CC(C)C[C@@H](CSc1ccccc1)N1CCN(C)CCC1=O`, for which the “hERG current change (%, negative = inhibition) at 10uM” value was -16%.

Regarding `COc1ccc(CCN2CC(C(=O)N(C)CCOc3ccccc3)CCC2=O)cc1` (centres unmarked), the “hERG current change (%, negative = inhibition) at 10uM” value is listed as -57.2%.

`CCOc1ccc(CN(C)CC(=O)NCc2ccccc2)cc1`: the “hERG current change (%, negative = inhibition) at 10uM” value is -76.1%.

As to `COc1ccc(S(=O)(=O)N2CCN(CC(=O)NC3CCCC3)CC2)cc1`, the “hERG current change (%, negative = inhibition) at 10uM” value is reported as 0.823%.

Turning to `CN(C)S(=O)(=O)c1cccc(NC(=O)COc2ccc3ccccc3c2)c1`, the “hERG current change (%, negative = inhibition) at 10uM” value is on record as -7.08%.

Consider `COc1cc(OC)c2ccc(=O)oc2c1C(CCN1CCCCC1)c1ccc(N(C)C)cc1` (centres unmarked), for which the “hERG current change (%, negative = inhibition) at 10uM” value worked out at -16%.

Regarding `Cc1cccc(OC(=O)Cn2c(C(F)(F)F)nc3ccccc32)c1`, the “hERG current change (%, negative = inhibition) at 10uM” value was 17.6%.

In the case of `O=C(NCCOc1ccccc1)c1cc([N+](=O)[O-])ccc1N1CCOCC1`, the “hERG current change (%, negative = inhibition) at 10uM” value is listed as -62.1%.

Consider `CCN(CC)S(=O)(=O)c1ccc(C(C)NC(=O)C2CCCN2C(=O)c2cccs2)cc1` (centres unmarked), for which the “hERG current change (%, negative = inhibition) at 10uM” value was determined as -15.5%.

For the compound `Cn1c(=O)c2c(ncn2CC(=O)OCc2ccccc2)n(C)c1=O`, the “hERG current change (%, negative = inhibition) at 10uM” value came out at -6.21%.

With `Cn1c(Cl)nc2c1c(=O)n(Cc1cccc(Br)c1)c(=O)n2C`, the “hERG current change (%, negative = inhibition) at 10uM” value was -35.3%.

With `COc1ccc(C(=O)N/C(=C\c2ccco2)C(=O)NCc2ccco2)cc1`, the “hERG current change (%, negative = inhibition) at 10uM” value is given as -19.7%.

For `Cc1cccc(CN2CCN(C(=O)Cc3ccccc3)CC2)c1.O=C(O)C(=O)O`, the “hERG current change (%, negative = inhibition) at 10uM” value is 4.99%.

As for `CCOC(=O)C1=C(C)Nc2ccccc2N/C1=N\S(=O)(=O)c1cccc(Cl)c1`, the “hERG current change (%, negative = inhibition) at 10uM” value is listed as 0.773%.

Take `CN(C)CC1CCCCC1OC(=O)c1ccc(Cl)cc1` (centres unmarked): the “hERG current change (%, negative = inhibition) at 10uM” value turned out to be -28.5%.

Take `O=C1C=C(c2ccccc2)CC(c2ccc(F)cc2)C1` (centres unmarked): the “hERG current change (%, negative = inhibition) at 10uM” value is -28.2%.

As for `CCN(CC)S(=O)(=O)c1ccc(NC(=O)c2cccc3c2C(=O)N(CCOC)C3)cc1`, the “hERG current change (%, negative = inhibition) at 10uM” value is given as -1.36%.

On to `Cc1cccc(NC(=O)Cc2c(F)cccc2Cl)n1`, for which the “hERG current change (%, negative = inhibition) at 10uM” value was 5.01%.

For `Cc1ccc(S(=O)(=O)N2CCN(C(=O)COC(=O)c3ccc(Br)o3)CC2)c(C)c1`, the “hERG current change (%, negative = inhibition) at 10uM” value is reported as -10.3%.

In the case of `COc1cc2c(cc1C1NC(=S)NC(C)=C1C(N)=O)CCCC2` (centres unmarked), the “hERG current change (%, negative = inhibition) at 10uM” value was 9.6%.

As to `COc1ccc(C(=O)ON=C2CCN(C)CC2)cc1.Cl`, the “hERG current change (%, negative = inhibition) at 10uM” value is given as 12.8%.

As for `CCc1nnc(SCc2cn3c(C)cc(C)nc3n2)n1N`, the “hERG current change (%, negative = inhibition) at 10uM” value came out at 13.5%.

On to `Cc1ccc(-c2nc(CSCC(=O)N3CCN(c4ccccn4)CC3)c(C)o2)cc1`, for which the “hERG current change (%, negative = inhibition) at 10uM” value is listed as -25%.

Regarding `O=C(COC(=O)c1cccc(-n2cnnn2)c1)c1ccc(F)cc1`, the “hERG current change (%, negative = inhibition) at 10uM” value was determined as -0.561%.

As to `COc1ccc(C(=O)N/C(=C\c2ccccc2)C(=O)Nc2ccccc2C(=O)O)cc1`, the “hERG current change (%, negative = inhibition) at 10uM” value was found to be 11.3%.

For the compound `CCOC(=O)N1CCN(C(=O)COc2ccc(S(=O)(=O)NC3CCCCC3)cc2C)CC1`, the “hERG current change (%, negative = inhibition) at 10uM” value is reported as -16.9%.

On to `CCOC(=O)C1CCN(S(=O)(=O)c2ccc3c4c(cccc24)C(=O)N3)CC1`, for which the “hERG current change (%, negative = inhibition) at 10uM” value is listed as -54.6%.

With `COCCCn1c(SCC(=O)NNC(=O)c2cccc(O)c2)nnc1-c1ccncc1`, the “hERG current change (%, negative = inhibition) at 10uM” value was 5.74%.

For `O=C(CCCN1C(=O)CCC1=O)Nc1ccc(Cl)c(C(F)(F)F)c1`, the “hERG current change (%, negative = inhibition) at 10uM” value is given as -18.8%.

As for `CCN1CCN(Cc2ccc(NC(=O)c3cc(NC(=O)c4ccc5n[nH]nc5c4)cc(OC)c3)cc2C(F)(F)F)CC1`, the “hERG current change (%, negative = inhibition) at 10uM” value stood at 21.1%.

Take `Cc1ccc(OCC(=O)Nc2ccc(N3CCN(C(=O)c4ccco4)CC3)cc2)cc1`: the “hERG current change (%, negative = inhibition) at 10uM” value is -56.1%.

With `O=C(Nc1ccc(Cl)cc1)C1CCCN(c2ncnc3c2nc2n3CCCCC2)C1` (centres unmarked), the “hERG current change (%, negative = inhibition) at 10uM” value was -50.1%.

Regarding `COc1ccccc1NS(=O)(=O)c1cccc(C(=O)NCc2ccccn2)c1`, the “hERG current change (%, negative = inhibition) at 10uM” value is listed as 13.2%.

`O=C(/C=C/c1ccc(Cl)cc1)N(Cc1cccs1)C1CCS(=O)(=O)C1` (centres unmarked): the “hERG current change (%, negative = inhibition) at 10uM” value is on record as -72.8%.

Turning to `O=C(c1cc(C2CC2)on1)N1CCN(c2ccc(F)cc2)CC1`, the “hERG current change (%, negative = inhibition) at 10uM” value is listed as -43.4%.

Turning to `CCN(c1ccccc1)S(=O)(=O)c1ccc(C(=O)Nc2ccccn2)cc1`, the “hERG current change (%, negative = inhibition) at 10uM” value is given as -8.37%.

On to `Cc1ccccc1SCC(=O)Nc1cc(C(F)(F)F)ccc1N1CCOCC1`, for which the “hERG current change (%, negative = inhibition) at 10uM” value is reported as -1.77%.

`O=C(CSc1ccc2nnc(-c3ccccc3)n2n1)N1CCCc2ccccc21`: the “hERG current change (%, negative = inhibition) at 10uM” value is -62.7%.

As to `CCOC(=O)C(CC)Sc1nc2c(c(=O)[nH]c(=O)n2C)n1CCc1ccccc1` (centres unmarked), the “hERG current change (%, negative = inhibition) at 10uM” value is -67.8%.

For the compound `COc1ccc(C2=NN(C(=O)c3ccco3)C(c3ccco3)C2)cc1OC` (centres unmarked), the “hERG current change (%, negative = inhibition) at 10uM” value was 7.24%.

With `CCOC(=O)c1cc2c(ccn2C)n1Cc1ccccc1C`, the “hERG current change (%, negative = inhibition) at 10uM” value was 11.8%.

For the compound `CSc1nsc(SCC(=O)Nc2ccc(OC(C)=O)cc2)n1`, the “hERG current change (%, negative = inhibition) at 10uM” value was 4.1%.

These data come from paper PMC4336329 (PLoS ONE, 2015).
